Measurements reported in the OligoGym collection.

The sequences below were run against CNPPD1 (assay: pooled miR-30 sensor sort-seq; sequence = guide strand). Details: shRNA.
Also: reference of the scale not given here.

| Sequence | sensor-assay potency score (higher = more potent) |
| --- | --- |
| TATTTCTTCTGGAGTCGGCGAA | -0.148 |
| TATGCCACAGCTAACAGGCAAG | -1.37 |
| TTACTGGCCACCATCATGGAGA | -0.834 |
| TGAAAAGGGAACATTGCTGAGG | -0.362 |
| ATGAGCTACGTATTTCTTCTGG | -0.315 |
| TTCGACAGCAATGTCTGCCACC | -0.8 |
| TTCAATGTACACCAGAGCCAGC | -1.25 |
| TTCGTCGTTGAAGACCTCCTCC | 0.0687 |
| TAGAGCCTCCTTCGGATCCGGG | -1.33 |
| TCTCTCTGGAGCTTCTGGCAAA | -0.958 |
| TCTGTGTAGGTGTACCAGCCTC | -1.36 |
| TAGTCTGGGTTTCGGTGCCGGA | -1.29 |

These sequences were tested against CNTD1 in the same assay as above. Details: shRNA.

| Sequence | sensor-assay potency score (higher = more potent) |
| --- | --- |
| TCTCTTATTATCTCTTGGCTGG | -0.35 |
| AAACTTGTTGACAAGCTGCTGT | 0.446 |
| TTTAGTGTGTAGATAGCCTAGA | 0.238 |
| TTTTGGATGAAAGCACTTGCTG | -1.34 |
| TTTGGATGAAAGCACTTGCTGC | -0.907 |
| TAGACTGCTGTCTCCCCGGAGT | -0.817 |
| TTCATGCAGAAGATAGACCAGG | -0.656 |
| TTACCATAAACCTTTCTAGGAT | -0.637 |
| TAAACTTGTTGACAAGCTGCTG | -0.0466 |
| TAAGAGAACTCAGCAATGCTTG | -0.451 |
| TTCTAGGATTTCTACAGCCTGG | -0.787 |

The sequences below were run against COBRA1 in the same assay as above. Details: shRNA.

| Sequence | sensor-assay potency score (higher = more potent) |
| --- | --- |
| TTGGATATGAGACTGGGGCTTT | -0.217 |
| AAACTTAGTGAAGCTTTCGGGA | -0.764 |
| ATGAGCATCGGGAGGAACCTGG | -1.62 |
| TTCTGATCCACATTGAAAGTGT | -0.064 |
| TTTTTTCTCCGGAACCTTGGGC | 0.129 |
| TTCTCTGTCTGGAACTGCTCGA | -0.254 |
| TTGCTGTCCACGAACCGCTCTC | -0.427 |
| TGACACTCGCTCCAGCAGCTTG | -1.51 |
| TACAGCTTCACGTTCTTCCCCA | 0.123 |
| ATGAGCTCTACCTCCATCTTGG | -0.766 |
| TTCTTGTTCCTCTGCTTGGTGA | -1.3 |

These sequences were tested against COG2 in the same assay as above. Details: shRNA.

| Sequence | sensor-assay potency score (higher = more potent) |
| --- | --- |
| TTCTGTGGCAATTCTCTCCAAA | -0.386 |
| TCATCTGACCAACACCTCCTAA | -1.05 |
| TTAATCTCTTTACACTAGCCTG | -1.22 |
| TAATCTCTTTACACTAGCCTGT | -0.36 |
